# Hits are enriched below; roughly 0.43% of the tested compounds scored in any of these assays.
# GLA inh pH 4.5 – inhibitors of human alpha-galactosidase A at pH 4.5; AID 1467; 230,000 tested, under 10 active; P06280; purified enzyme, 4-MU-alpha-Gal fluorescence, pH 4.5; activity change, negative = inhibition, % at 105 µM;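 note: 0% = full activity with enzyme and -100% = basal without enzyme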
# GAA spleen mod – lysosomal alpha-glucosidase (human) modulation. P10253. human spleen homogenate, 4-MU-alpha-glucoside fluorescence. Potency, µM (top dose mostly 79.9 µM), for the others: top-dose activity change, negative = inhibition, actives largely listed as inhibitors. 240,000 compounds, 0.006% hits;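 note: potency is the fitted concentration of half-maximal effect; 0% = enzyme with vehicle and -100% = no enzyme basal signal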
#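 Human spleen homogenate (1 ug) incubated with compounds and 1 mM 4-methylumbelliferyl-alpha-D-glucopyranoside in pH 5.0 citrate/phosphate buffer, 37 C, 40 min. Stopped at pH 10; 4-MU fluorescence (Ex 365/Em 440 nm); AC50 by Hill fit.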
# N370S GC – N370S glucocerebrosidase modulation, Gaucher chaperone candidate; P04062; N370S GC spleen homogenate, 4MU-glucoside fluorescence; Potency, µM (doses to about 59.4 µM), without a hit: at the highest dose activity change, negative = inhibition, hits mostly inhibitors; 330,000 compounds, 0.092% hits; AID 2101;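 note: potency is the fitted concentration of half-maximal effect; 0% = full enzyme activity and -100% = no enzyme basal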
# GAA glycogen mod – inhibitors or activators of human alpha-glucosidase glycogen cleavage; Potency, µM (top dose mostly 76.4 µM), for inactives: at the top dose activity change, negative = inhibition, usual class: inhibitors; AID 2100; P10253; 300,000 compounds, 0.38% hits; recombinant GAA, glycogen substrate, Amplex Red glucose oxidase fluorescence;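 note: potency is the fitted concentration of half-maximal effect; 0% = full enzyme reaction and -100% = no-enzyme basal signal; the screen sought inhibitors and activators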
#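 Natural-substrate format: glycogen cleavage by 4 nM human enzyme, glucose read by Amplex Red coupling (Ex 573, Em 610 nm). Normalized to enzyme and no-enzyme controls.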
# GAA inh – alpha-glucosidase (human) inhibition. purified human GAA, 4-MU-alpha-glucoside fluorescence. Potency, µM (titrated, usually from 76.9 µM), for the others: top-dose activity change, negative = inhibition, usual class: inhibitors. 200,000 compounds, 0.005% hits. AID 1466. P10253;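 note: potency is the fitted concentration of half-maximal effect; plate controls were uninhibited enzyme wells for no effect and no-enzyme background for full effect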
#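 Activity normalized between no-enzyme (basal) and enzyme-only wells. Conditions: 4 nM human enzyme, 400 uM fluorogenic substrate, citrate/phosphate pH 5.0 with Tween-20, 20 min room temperature, compounds up to 77 uM.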
# GLA spleen mod – inhibitors or activators of human alpha-galactosidase in spleen homogenate. P06280. AID 2107. human spleen homogenate, 4MU-alpha-Gal fluorescence, 40 min. Potency, µM (top dose mostly 80 µM), without a hit: at the top dose activity change, negative = inhibition, usual class: inhibitors. 240,000 compounds, 0.008% hits;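 note: potency is the fitted concentration of half-maximal effect; 0% = enzyme with vehicle and -100% = no enzyme basal signal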
# Target sequence (P06280 32-429 limits assumed): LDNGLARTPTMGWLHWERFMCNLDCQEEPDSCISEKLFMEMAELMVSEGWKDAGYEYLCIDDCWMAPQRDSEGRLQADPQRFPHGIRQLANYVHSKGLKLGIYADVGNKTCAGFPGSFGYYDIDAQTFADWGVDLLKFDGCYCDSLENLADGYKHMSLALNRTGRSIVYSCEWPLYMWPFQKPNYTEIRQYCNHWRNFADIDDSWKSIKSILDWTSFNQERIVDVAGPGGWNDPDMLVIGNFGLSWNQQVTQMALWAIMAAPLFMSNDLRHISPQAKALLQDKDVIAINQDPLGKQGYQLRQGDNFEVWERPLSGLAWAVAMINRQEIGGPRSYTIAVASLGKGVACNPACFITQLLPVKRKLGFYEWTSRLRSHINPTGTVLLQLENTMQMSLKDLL
#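 Human spleen homogenate (1 ug) was the enzyme source, with 4-methylumbelliferyl-alpha-D-galactopyranoside (1 mM final) in pH 5.0 citrate buffer with 0.01% Tween-20. Compounds were titrated; after 40 min at 37C, NaOH/glycine stop, 4-MU fluorescence read; AC50 from Hill fits.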
# Active calls of the source: *; ? = inconclusive; . = not tested or not shown; [ ] = another dose, or the depositor's remark. Calls come from the whole dose curve; as a rule, active = well fitted curve in the direction sought with a large enough effect; inconclusive = small, poorly fitted or top-dose-only effect, or another doubt; inactive = no such curve, though single readings can be large; an effect the other way counts as inactive or inconclusive.
SMILES,GLA inh pH 4.5,GAA spleen mod,N370S GC,GAA glycogen mod,GAA inh,GLA spleen mod
COc1cc(/C=N/n2c(-c3ccccc3)n[nH]c2=S)cc(OC)c1O,-2,-1%,-11%,?,.,5%
Cc1cnc(CNc2ncncc2-c2c(C)noc2C)cn1,.,-1%,-1%,.,.,2%
C=C(C)c1cccc(C(C)(C)NC(=O)Nc2cccnc2)c1,.,.,22µM*,-1%[76.3 µM],.,.
Cc1ccc(-n2nc(C)c3c2OC(N)=C(C#N)C3c2ccco2)cc1 (stereo not given),-5,-6%,1%,?,2%,0%
C/C(=N\Nc1nc2ccccc2[nH]1)c1ccc2c(c1)OCCO2,-2,1%,-1%,50µM*,-7%,2%
CC(C)c1onc(-c2c(Cl)cccc2Cl)c1COc1ccc(/C=C/c2cccc(C(=O)O)c2)c(Cl)c1,.,7%,10%,.,.,11%
COC(=O)C(/C=C/C(C)Cc1cc(Br)cc(OCc2ccccc2)c1OC)OCc1ccccc1 (stereo not given),.,-20%[17.4 µM],24%[12.8 µM],.,.,0%[17.5 µM]
COc1cccc(NC(=O)NC2(C(F)(F)F)Oc3ccccc3O2)c1,-8,0%,-2%,8.9µM*,-2%,5%
Cc1ccc(NC(=S)NNC(=O)c2c(Cl)c(C)nn2C)cc1,-5,-3%,-5%,?,0%,-5%
CC1(C)CC(=O)C2=C(C1)N=C1c3ccccc3C(=O)C1C2c1ccc(Cl)cc1 (stereo not given),-18,-4%,14µM*,-5%,1%,3%
O=C(O)c1ccc2ncc(NC(=O)c3ccc(F)cc3)c(=O)n2c1,-22,-1%,0%,11%,.,-1%
CC(C)NC(=S)N/N=C/c1c[nH]c2ccccc12,-13,7%,26%,-3%,-1%,6%
COC(=O)C1=C(C)N(Cc2ccccc2)C2=C3C(=O)CCCC3[C@@](O)(C(=O)OC)C(=O)N2C1c1ccccc1 (stereo not given in full),.,5%[17.4 µM],-4%[12.8 µM],.,.,15%[17.5 µM]
CO[C@@H]1COC(=O)C/C=C\[C@@H](C)[C@H](OC)COC(=O)[C@H](COCc2ccccc2)NC(=O)C/C=C\[C@H]1C,.,0%[17.4 µM],6%[12.8 µM],.,.,10%[17.5 µM]
Cc1ccc(/C=N/Nc2nc3ccccc3[nH]2)s1,-7,2%,-21%,28µM*,-6%,5%
O=C(O)CC1=C(O)C(=O)N(c2ccccc2)C1c1ccccc1 (stereo not given),-8,-14%,0%,?,-12%,0%
COc1cc(CNc2ccc3[nH]c(=O)[nH]c3c2)cc(Cl)c1OCc1ccccc1F,.,.,.,-29%[76.3 µM],.,.
CC(C)Oc1ccc(CNC(=O)c2ccc(NC(=O)N3CC(C)Sc4ccccc43)cc2)cc1 (stereo not given),.,.,.,-7%[76.3 µM],.,.
COc1ccc(Nc2nc(-c3cccs3)nc3ccccc23)cc1,-9,-8%,1.1µM*,-9%,-11%,-2%
COc1ccc(C(=O)/C=C(\C)Nc2ccc3c(c2)OCO3)cc1,-2,3%,7%,35µM*,-13%,0%
Cc1ccc(F)c(C2C3C=CCCC3(C)C(=O)N2Cc2ccccc2)c1 (stereo not given),.,-8%,7%,.,.,-10%
Oc1ccccc1Nc1nc(NCC2CCCO2)c2ccccc2n1 (stereo not given),-9,1%,?,8.8µM*,?,4%
CCCCN(C(=O)c1ccc(Br)o1)C1CCS(=O)(=O)C1 (stereo not given),.,.,-7%,.,.,.
CCc1ccc(O)c(N=Cc2ccccc2O)c1,-13,-4%,-7%,11µM*,-3%,-2%
COc1cccc(CNc2ccc3[nH]c(=O)[nH]c3c2)c1OCc1ccccc1F,.,.,9%,28µM*,.,.
SMILES,GLA inh pH 4.5,GAA spleen mod,N370S GC,GAA glycogen mod,GAA inh,GLA spleen mod
CCCc1cc(=O)oc2cc(OCC(=O)NC(Cc3c[nH]c4ccc(O)cc34)C(=O)O)c(Cl)cc12 (stereo not given),.,.,4%,7.9µM*,.,.
O=C(N/N=C/c1ccc(O)c(O)c1)c1cc(-c2ccccc2)nc2ccccc12,.,.,0%,.,.,.
CCOc1cc(/C=N/Nc2nn3cnnc3c3ccccc23)ccc1O,-4,-1%,-6%,?,.,-1%
CCc1nnc(N/N=C/c2ccc(N3CCC(C)CC3)c([N+](=O)[O-])c2)n1N,-7,-15%,?,?,2%,-6%
C=CC[n+]1c(-c2ccc(OC)cc2)csc1NNC(=O)Nc1ccccc1,1,2%,-16%,20µM*,-10%,6%
O=C(O)c1ccc(-c2nc(-c3ccc(Cl)c(Cl)c3)cs2)cc1,-1,7%,13%,6%,2%,-4%
Cc1ccc(S(=O)(=O)N2CCN(CC(=O)N/N=C/c3ccc(C)o3)CC2)cc1,-1,-9%,-5%,-24%,?,7%
COC(=O)N1CCC2(CCN(Cc3ccc(C#N)cc3)CC2)CC1,.,7%,19%,.,.,25%
